From PubChem BioAssay (NCI)
Values joined by “and” are separate entries in the source; they are usually repeats but may differ in a detail not shown here. Equal values may be shown once. About 83,000 compounds went through this panel and 20% of them were active in at least one assay; those are over-represented in the sample as a whole.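 Cells were grown in 96-well plates and exposed to the test compound at a single concentration for 48 hours; results are reported as percent growth, with values below 10 considered active.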 Some structures have more than one record in an assay (separate samples or runs), and their calls can disagree. Active and inactive are the calls of the source.

How the values were obtained:
Assay in all cases: NCI-60 one-dose screen, 48 h (100 = growth as untreated, 0 = no growth, -100 = all killed)
Conditions in all cases: 10 µM unless noted
[1] = system: DU-145 prostate
[2] = system: K-562 leukemia
[3] = system: MALME-3M melanoma
[4] = system: MDA-MB-231 breast
[5] = system: RXF 393 renal
[6] = system: SF-268 CNS
[7] = system: SF-295 CNS
[8] = system: SF-539 CNS
[9] = system: UACC-257 melanoma
[10] = system: M14 melanoma

`OC1CCC(Oc2cccc3cnc(Nc4ccc5nc[nH]c5c4)nc23)CC1` (stereo not given) was tested, and the growth [1] was 13.2% (inactive) and 48% (inactive), the growth [2] was 9.4% (active) and 54% (inactive) and the growth [3] was -8.81% (active) and 86.7% (inactive). For the same compound, the growth [4] was 2.87% (active) and 44.5% (inactive), the growth [5] was -16.8% (active) and 23% (inactive) and the growth [6] was 1.49% (active) and 45.4% (inactive). The growth [7] was 13.1% (inactive) and 62.2% (inactive), the growth [8] was -34.1% (active) and 32% (inactive) and the growth [9] was -24.7% (active) and 44.8% (inactive). For the same compound, the growth [10] was -9.41% (active) and 49.1% (inactive).

For `OC(COc1cccc2ccccc12)CN1CCN(c2ccc(Cl)cc2)CC1` (stereo not given), the growth [1] was 93.1% (inactive) and 122% (inactive), the growth [2] was 66.3% (inactive) and 85% (inactive) and the growth [3] was 109% (inactive) and 106% (inactive). For the same compound, the growth [4] was 83.6% (inactive) and 112% (inactive), the growth [5] was -3.89% (active) and 94.8% (inactive) and the growth [6] was 91.1% (inactive) and 103% (inactive). For the same compound, the growth [7] was 70.2% (inactive) and 83.2% (inactive), the growth [8] was 91.3% (inactive) and 102% (inactive) and the growth [9] was 114% (inactive) and 95.9% (inactive). The growth [10] was 90.9% (inactive) and 100% (inactive).

`O=C1c2ccccc2C(=O)c2c(NCCNCCO)ccc(NCCNCCO)c21` was tested, and the growth [1] was -41.7% (active) and 24.3% (inactive) and 14% (inactive), the growth [2] was 135% (inactive) and 24.8% (inactive) and 7.96% (active) and the growth [3] was -15.3% (active) and 45.8% (inactive) and 46.7% (inactive). For the same compound, the growth [4] was -6.87% (active) and 11.3% (inactive) and 12.1% (inactive), the growth [5] was 0.645% (active) and the growth [6] was -16.6% (active) and 4.52% (active) and -6.95% (active). For the same compound, the growth [7] was -21.5% (active) and 7.17% (active), the growth [8] was -17% (active) and 29.6% (inactive) and 19.9% (inactive) and the growth [9] was 72.2% (inactive) and 89.1% (inactive) and 82.5% (inactive). For the same compound, the growth [10] was 10.7% (inactive) and 47.4% (inactive) and 33.9% (inactive).

With `O=C(/C=C\c1ccnc2ccccc12)c1ccc([N+](=O)[O-])cc1` the growth [1] was 101% (inactive) and 96% (inactive), the growth [2] was 55.1% (inactive) and 8.08% (active) and the growth [3] was 101% (inactive) and 85.5% (inactive). The growth [4] was 84.1% (inactive) and 93.2% (inactive), the growth [5] was 107% (inactive) and 75.7% (inactive) and the growth [6] was 105% (inactive) and 91.6% (inactive). For the same compound, the growth [7] was 82.6% (inactive), the growth [8] was 85.2% (inactive) and the growth [9] was 90% (inactive) and 65.8% (inactive). For the same compound, the growth [10] was 90.7% (inactive) and 79.5% (inactive).

`Nc1cc(-c2cccc(OC(F)(F)F)c2)nc2ccc(N3CCCC3)cc12` was tested, and the growth [1] was 14.4% (inactive) and 16.2% (inactive) and 5.85% (active), the growth [2] was -12.9% (active) and 4.92% (active) and 3.73% (active) and the growth [3] was -28.6% (active) and 51.7% (inactive) and 24.8% (inactive). For the same compound, the growth [4] was 5.28% (active) and 18.1% (inactive) and 29.3% (inactive), the growth [5] was 7.48% (active) and 12.1% (inactive) and 20.7% (inactive) and the growth [6] was 26.1% (inactive) and 28.4% (inactive) and 27.6% (inactive). The growth [7] was 5.27% (active) and 16.2% (inactive) and 9.05% (active), the growth [8] was -39.9% (active) and -21.2% (active) and -28.5% (active) and the growth [9] was -42.2% (active) and 74.8% (inactive) and 48.9% (inactive). The growth [10] was -72.1% (active) and 1.77% (active) and -1.96% (active).

With `N/C(=N\N=C\c1ccc2c(c1)OCO2)N/N=C\c1ccc2c(c1)OCO2` the growth [1] was 110% (inactive) and 83.9% (inactive), the growth [2] was 90.1% (inactive) and the growth [3] was 92.7% (inactive). For the same compound, the growth [4] was 107% (inactive) and 90.4% (inactive), the growth [5] was 110% (inactive) and the growth [6] was 101% (inactive) and 76.2% (inactive). The growth [7] was 114% (inactive) and 121% (inactive), the growth [8] was 109% (inactive) and 113% (inactive) and the growth [9] was 110% (inactive) and 97% (inactive). The growth [10] was 100% (inactive) and 59.7% (inactive).

With `Cc1cc(=O)[nH]c(O)c1C#N` the growth [1] was 112% (inactive) and 106% (inactive), the growth [2] was 106% (inactive) and 112% (inactive) and the growth [3] was 98% (inactive) and 103% (inactive). The growth [4] was 107% (inactive) and 109% (inactive), the growth [5] was 106% (inactive) and the growth [6] was 109% (inactive) and 101% (inactive). The growth [7] was 99.6% (inactive) and 98.5% (inactive), the growth [8] was 97.8% (inactive) and 105% (inactive) and the growth [9] was 99.4% (inactive) and 103% (inactive). The growth [10] was 99.4% (inactive) and 101% (inactive).

In the case of `CC1(C)[C@@H](OC(=O)CCC(=O)O)CC[C@]2(C)[C@H]3C(=O)C=C4[C@@H]5C[C@@](C)(C(=O)O)CC[C@]5(C)CC[C@@]4(C)[C@]3(C)CC[C@@H]12`, the growth [1] is reported as 101% (inactive) and -1.77% (active), the growth [2] is reported as 92.3% (inactive) and 5.05% (active) and the growth [3] is reported as 108% (inactive) and -65.4% (active). The growth [4] was 110% (inactive) and -5.44% (active), the growth [5] was 125% (inactive) and -88.8% (active) and the growth [6] was 96.1% (inactive) and -27% (active). The growth [7] was 106% (inactive) and -51.1% (active), the growth [8] was 99.9% (inactive) and -73% (active) and the growth [9] was 99.2% (inactive) and -46.5% (active). For the same compound, the growth [10] was 103% (inactive) and -12.8% (active).
